Screens as filed in PubChem BioAssay.
The entries come from a sample that favours hits as a whole.
Six1-Eya2 blk: inhibitors of human Six1/Eya2 interaction | Q15475+O00167 | AlphaScreen GST-Six1/His-Eya2 binding, biochemical; stronger effect = lower value | activity change, % (no concentration beside the values) | 0.56% of 360,000 active | AID 651725
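AlphaScreen luminescence read after one hour at 37 °C in darkness. Pin-transferred compounds met GST-Six1 and His-Eya2 protein (5X stock 250 nM/500 nM) plus glutathione donor and Ni-chelate acceptor beads (5X, 50 ug/mL).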
L3MBTL1 inh: L3MBTL1 (human) inhibition | Q9Y468 | AID 485360 | 0.66% of 230,000 active | Potency, µM (titrated, usually from 57.1 µM), actives largely listed as inhibitors | AlphaScreen L3MBTL1–H3K9me1 peptide binding; active means well fitted inhibition curve with a large enough effect; inconclusive means small, poorly fitted or top-dose-only effect; inactive means no such curve, though single readings can be large or run the other way; further: nearly all actives have a fitted effect of over 60% in size
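L3MBTL1 (50 nM) pre-complexed 30 min with biotinylated H3(1-15)K9me1 peptide (75 nM), then compounds added for 30 min at room temperature; AlphaScreen streptavidin donor/nickel chelate acceptor beads (10 ug/mL final) read after 30 min dark incubation.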
CtBP-E1A blk: inhibitors of CtBP/E1A interaction. AlphaScreen GST-E1A/His-CtBP binding, 1536-well; stronger effect = lower value. activity change, % (test concentration not listed). 0.49% of 340,000 active. AID 651724
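Homogeneous bead-based format: GST-tagged E1A captured on glutathione donor beads, His-tagged CtBP on nickel acceptor beads; compounds precede bead addition by 2 h at 37 °C.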
KDM4E inh: JMJD2E (human) inhibition; B2RXH2; JMJD2E catalytic domain, FDH-coupled NADH fluorescence (FDH is formaldehyde dehydrogenase); Potency, µM (series often up to 57.1 µM), hits mostly inhibitors; 1.6% of 230,000 active; AID 2147; active means well fitted inhibition curve with a large enough effect, not every such curve was filed as active; inconclusive means small, poorly fitted or top-dose-only effect, or another doubt; inactive means no such curve, though single readings can be large or run the other way; further: nearly all actives have a fitted effect of over 50% in size
Target sequence (B2RXH2 1-337 limits assumed): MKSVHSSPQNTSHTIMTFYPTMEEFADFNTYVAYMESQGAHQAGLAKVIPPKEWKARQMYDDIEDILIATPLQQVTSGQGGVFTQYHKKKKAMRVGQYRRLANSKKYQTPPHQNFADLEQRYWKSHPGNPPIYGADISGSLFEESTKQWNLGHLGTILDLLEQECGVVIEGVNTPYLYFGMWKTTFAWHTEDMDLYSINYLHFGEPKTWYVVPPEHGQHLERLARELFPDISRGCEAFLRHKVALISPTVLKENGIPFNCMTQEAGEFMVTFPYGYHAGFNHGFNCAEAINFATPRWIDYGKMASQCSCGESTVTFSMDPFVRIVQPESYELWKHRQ
Numbers stand for hits; - = inactive; ? = inconclusive; . = not tested or not shown; ! = not confirmed by another sample; [ ] = another dose, or the depositor's remark. Unless noted, no stated cut-off is given here; in the data, active means activity change below about -65%; inconclusive means mostly about -30% to -63%; inactive means weaker than that.

SMILES	Six1-Eya2 blk	L3MBTL1 inh	CtBP-E1A blk	KDM4E inh
Brc1cccc(C2Nc3cccc4cccc(c34)N2)c1	-	.	-	.
CC1CN(S(=O)(=O)c2csc(C(=O)Nc3ccccc3)c2)CC(C)O1 (stereo not drawn)	-	.	-	.
O=C(CN1C(=O)S/C(=C\C=C\c2ccccc2)C1=O)N1CCOCC1	-	-	-	-
Oc1ccc(C=Nc2cccc3ncccc23)c(O)c1	-	-	-	?
O=C(CSc1cccc[n+]1[O-])c1cc2ccccc2o1	-	-	-	32µM
CCCC[C@@H]1C[C@H]1C(NC(=O)c1cccnc1)c1ccc(Cl)cc1 (stereo partly drawn)	.	.	.	-
CN1CCN(CCC(=O)N/N=C/c2cc([N+](=O)[O-])ccc2O)CC1	-87	-	-77	0.89µM
Cc1cc(C)c(S(=O)(=O)/N=C2\C=C(NS(=O)(=O)c3ccccc3)C(=O)c3ccccc32)c(C)c1	-	.	-	.
O=c1cc(-c2ccccc2)oc2cc(O)cc(O)c12	-	.	-	?
Brc1cc2c(cc1CN1CCc3ccccc3C1)OCO2	-	.	.	.
O=C(CSC1=NNC(c2ccccn2)S1)Nc1ccc(C(F)(F)F)cc1 (stereo not drawn)	-91	.	-95	-
C=CCN1CCc2c(cc(O)c(O)c2Cl)C(c2ccccc2)C1 (stereo not drawn)	-	.	-	13µM
O=C(O)c1cc2ccccc2cn1	-80	.	-84	.
Oc1c(Br)cc(Br)cc1/C=N/NC(=S)N[C@H]1CC2C=CC1C2 (stereo partly drawn)	-	-	-	8.9µM
Cc1cc(=O)[nH]c(N/N=C/C2=C(N3CCOCC3)C(=C\c3ccc(Cl)cc3)/CC2)n1	-	-	-	28.2µM
CCCc1nc2ccc(C)cn2c1Cc1cccc(Cl)c1	-	.	-	.
COc1ccccc1N1CCN(S(=O)(=O)c2ccc3c(c2)NC(=O)C(C)C(=O)N3)CC1 (stereo not drawn)	-	-	-	.
O=c1n(S(=O)(=O)c2cccc3cccnc23)c2ccccc2n1S(=O)(=O)c1cccc2cccnc12	-	.	-	-
O=C(Cn1cc([N+](=O)[O-])ccc1=O)NC1CCCCC1	-	-	-	.
COc1cc(/C=C(\C#N)C(=O)NCCc2ccccc2)cc(OC)c1O	-	.	-	-
CC(C)C[C@@H](CC(=O)N[C@@H](CCC(=O)O)CC(=O)O)NC(=O)[C@@H]1CCCC[C@H]1NC(=O)C[C@@H](NC(=O)C[C@H](Cc1ccccc1)NC(=O)[C@@H]1CCCC[C@H]1N)C(C)C	.	.	.	-
CC1CCCC(NC(=O)C2CCN(S(=O)(=O)c3cccc4nonc34)CC2)C1C (stereo not drawn)	-	.	-	.
Nc1ccc(N)c(C(=O)O)c1	-82	.	?	-
CC1NC(=O)NC1CCCCCC(=O)NCCc1ccccc1 (stereo not drawn)	-	1.4µM	-	-
O=C(N/N=C/c1cc2c(cc1Br)OCO2)c1cccnc1	-	.	-	-
SMILES	Six1-Eya2 blk	L3MBTL1 inh	CtBP-E1A blk	KDM4E inh
Brc1ccc(C2Nc3cccc4cccc(c34)N2)o1	-	-	-	3.2µM
CCCCC1=CC2=C(c3ccco3)C(=O)C(C)(OC(=O)c3ccc(OC)cc3)C(=O)C2=CN1Cc1ccccc1 (stereo not drawn)	-	.	-	16µM!
O=C(CNCc1ccccn1)Nc1cc(S(=O)(=O)N2CCCCC2)ccc1Cl	-86	.	-88	-
O=C(N/N=C/c1cc(Cl)ccc1O)c1ccc(Br)cc1	?	-	?	?
CN1C2CCC1/C(=C/c1cccn1C)C(=O)/C2=C\c1cccn1C	?	4.5µM	-	-
Fc1ccc(/C=N/NC(=S)Nc2cccnc2)cc1	-	?	.	-
CCOC(=O)c1cc(CC)sc1NC(=O)COC(=O)C1CCC1	-	.	-	.
O=C1CCCC2=C1C(c1ccco1)Nc1ccc3ccccc3c12 (stereo not drawn)	?	3.2µM	-	?
O=C(NN1C(=O)/C(=C/C=C/c2ccco2)SC1=S)c1ccncc1	?	.	-	20µM
O=C(N/N=C/c1cc([N+](=O)[O-])ccc1O)c1ccncc1	-90	?	.	10µM
CCC(=O)N1CCc2cc(Br)cc(S(=O)(=O)CCC(=O)N(C)c3cccc(C)c3)c21	.	28µM	.	.
O=C(O)c1cnc2ccccc2n1	-	-	-	-
Cc1cc(C)c2nc(C)cc(N/N=C/c3ccc(O)cc3)c2c1	?	-	-86	.
O=[N+]([O-])c1ccc(N=Nc2ccc(O)c3ccccc23)cc1	?	.	-70	.
COc1cc(/C=C(\C#N)c2nc3ccc(C)cc3[nH]2)cc([N+](=O)[O-])c1O	-73	?	-75	-
COc1cc(/C=N/NC(=O)c2cncc(Br)c2)cc([N+](=O)[O-])c1O	-91	32µM	-96	7.9µM
Cc1ncc(CO)c(/C=N/Nc2ccc(C(F)(F)F)cn2)c1O	-75	.	-96	.
O=c1c(/C=C(\O)c2ccc(F)cc2)nc2ccccc2n1-c1ccccc1	-	.	-	28µM
Cc1ccc(SCC(=O)Nc2ccc(-c3nnc(-c4ccco4)o3)cc2)cc1	-	-	-	?
